# High-throughput results: PubChem, several laboratories
# Most compounds without a hit are left out; they make up all but 28% or so of the library.
# CYP2C19 act – increases human CYP2C19 enzyme activity. P33261. recombinant CYP2C19, luciferin-H EGE luminescence; stronger effect = higher value; 0 = fully inhibited enzyme, 1 = untreated enzyme. activation factor at 5 µM. 96,000 tested, under 10 active. AID 1025;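 active = activation factor of at least 2 at 5 µM in the primary screen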;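 note: 0 = wells with 2.5 mM tranylcypromine and 1 = vehicle-only wells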
# D1 mod – allosterically modulates the human D1 dopamine receptor; P21728; HEK293 D1, CRE-luciferase, dopamine EC30 potentiation; actives deviate in either direction; B-score at 10 µM; hit rate 5.9% among 58,000;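 active = luminescence count or its row- and column-corrected plate score outside the 99.7% band of the plate's sample wells, on either side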
# Target sequence (P21728 whole entry, looked up): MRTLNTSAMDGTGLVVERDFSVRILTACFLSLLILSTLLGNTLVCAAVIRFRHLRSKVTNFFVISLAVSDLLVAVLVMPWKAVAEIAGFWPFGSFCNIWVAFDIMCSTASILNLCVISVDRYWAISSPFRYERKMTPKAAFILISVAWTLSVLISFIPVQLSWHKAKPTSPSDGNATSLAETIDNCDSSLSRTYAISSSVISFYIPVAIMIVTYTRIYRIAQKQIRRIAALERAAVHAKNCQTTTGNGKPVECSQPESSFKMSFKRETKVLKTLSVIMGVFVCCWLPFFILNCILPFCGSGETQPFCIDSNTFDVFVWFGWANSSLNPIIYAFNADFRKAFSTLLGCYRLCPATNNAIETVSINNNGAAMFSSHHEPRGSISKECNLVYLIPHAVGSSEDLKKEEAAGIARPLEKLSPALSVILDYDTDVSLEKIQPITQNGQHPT
# CYP2C19 inh – inhibitors of human CYP2C19; inhibition, % at 5 µM; hit rate 21% among 96,000; CYP2C19 Supersomes, luciferin-H EGE luminescence, 30 min;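 active = CYP2C19 inhibition above a set limit at 5 µM in the primary screen, cut at about 50% in these data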;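 note: plate controls were negative control wells for no effect and 2.5 mM tranylcypromine positive control for full effect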
# CYP2C9 activ – CYP2C9 (human) activation. P11712. recombinant CYP2C9, luciferin-H conversion, luminescence; stronger effect = higher value; factor 1 = untreated enzyme, 0 = blocked. activation factor at 5 µM. hit rate 1.4% among 96,000;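 active = activation factor of 2 or more for CYP2C9 at a 5 µM dose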;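 note: 0 = sulfaphenazole-blocked wells and 1 = vehicle-only wells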
# CYP2C9 inhib – blocks human cytochrome P450 2C9. CYP2C9 Supersomes, luciferin-H conversion, luminescence. inhibition, % at 5 µM. hit rate 20% among 96,000. AID 777;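 active = blocking of liver enzyme CYP2C9 beyond about 50% at 5 µM, limit read from the data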
# hDAT+cocaine – human DAT dopamine uptake with cocaine, either direction; Q01959; LLC-PK1 hDAT cells, [14C]-dopamine uptake with cocaine IC80; actives deviate in either direction; B-score at 10 µM; hit rate 1.3% among 110,000; AID 449768;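 active = Z score or B-score, a plate-position-corrected score, falls beyond the plate's 99.7% confidence bounds, in either direction; inactive = both scores lie inside the 99.7% bounds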;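 note: scored against the spread of the other compound wells on the same plate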
# Active calls of the source: *; x = no result given.
SMILES,CYP2C19 act,D1 mod,CYP2C19 inh,CYP2C9 activ,CYP2C9 inhib,hDAT+cocaine
CCOc1ccc(NC(=O)CSC2=C(C#N)C(c3ccc4c(c3)OCO4)CC(=O)N2)cc1 (stereo unspecified),0.8,x,17,0.8,24,-0.27
CCOC(=O)c1nn(-c2cccc(Cl)c2)c(C)c1C(C)=O,0,x,100*,0.4,64*,0.05
Cc1cc2nncn2c(Cc2ccccc2)n1,0.7,x,26,0.9,6,-0.17
CCCC(=O)Nc1c(-c2cccs2)c(=O)c2ccccc2n1C,0.9,x,8,0.6,43,0.86
COc1ccc(CNC(=O)C2CC(c3ccc(OC)cc3)=NO2)cc1 (stereo unspecified),1.1,0.036,-12,1.6,-56,-3.4*
Cc1ccc(NC(=O)CN(c2ccc3c(c2)OCO3)S(=O)(=O)c2c(C)n[nH]c2C)cc1,x,0.44,x,x,x,-0.66
Cc1ccc(N(CC(=O)N2CCc3ccccc32)S(=O)(=O)c2cccs2)cc1,1,x,5,0.9,9,0.53
C=C(C)COc1ccc(-c2[nH]ncc2-c2ccc(OC)c(OC)c2)c(O)c1,0.9,4.4,10,0.7,33,1
COC(=O)c1nn(-c2ccccc2)c(Sc2ccc(OC)cc2)c1/C=N/O,0.7,x,27,0.6,43,1.8
O=C(CCC(NC(=O)OCc1ccccc1)C(=O)OCC(=O)N1CCCCC1)OCC(=O)N1CCCCC1 (stereo unspecified),0.2,x,83*,0.1,92*,1.4
COc1ccc(NC(=O)OC(CN2CCCCC2)C(F)(F)F)cc1 (stereo unspecified),0.5,x,48,0.4,64*,-0.2
O=C(CCS(=O)(=O)c1ccc(Br)s1)N1CCc2ccccc21,0.8,0.58,24,1.5,-48,0.1
C[C@@H](O)C1NC(=O)[C@H](CCCCN)NC(=O)c2cc([N+](=O)[O-])cc(I)c2NCCC[C@@H](C(N)=O)NC1=O (stereo partly specified),x,x,x,x,x,-1.4
Clc1cccc(Oc2ncc(CN3CCOCC3)s2)c1,0.2,x,82*,0.8,16,0.85
COc1ccc(C(=O)c2ccc(N(C)C)cc2)c2ccccc12,x,x,x,x,x,-1
Cc1ccc2nc(SCC(=O)c3ccc(Cl)s3)[nH]c2c1,0.5,x,48,0.4,60*,-0.18
CC(=O)c1c(C)[nH]c(C(=O)CSc2nc3ccc(C)cc3[nH]2)c1C,0.1,x,90*,0.1,94*,1.3
Cc1ccccc1NC(=O)C1CC(=O)N(c2ccc3c4c(cccc24)CC3)C1 (stereo unspecified),0.9,x,10,0.4,55*,0.021
COc1ccc(-c2nc(CSCC(=O)NC3CCCc4ccccc43)c(C)o2)cc1 (stereo unspecified),0.4,x,63*,0.4,58*,1.9
COc1ccc(CCNC(=O)Cc2ccc(OC)c(OC)c2)cc1OC,x,x,x,x,x,-0.019
CC(C)(C)NC(=O)[C@@H]1CN(Cc2cccnc2)CCN1C[C@@H](O)C[C@@H](Cc1ccccc1)C(=O)N[C@H]1c2ccccc2C[C@H]1O,x,x,x,x,x,0.012
COc1ccc(CCNc2nc(-c3sc(C)nc3C)cs2)cc1OC,0.7,x,27,0.8,22,0.78
COC(=O)c1cc(NC(=O)Cc2coc3cc(OC)ccc23)cc(C(=O)OC)c1,0.4,0.94,58*,0.1,92*,0.68
CC1=CCC2C(=O)N(c3ccc(Br)cc3C)C(=O)C2C1 (stereo unspecified),0.2,-0.11,78*,0.4,60*,0.82
C=CCNc1nc(N2CCOCC2)nc(N2CCOCC2)n1,x,x,x,x,x,-0.3
SMILES,CYP2C19 act,D1 mod,CYP2C19 inh,CYP2C9 activ,CYP2C9 inhib,hDAT+cocaine
COc1ccc(/C=N/NC(=O)c2ccccc2O)cc1Cn1cc(Cl)cn1,0.9,x,11,0.5,51*,-0.32
Cc1cc(C)nc(NCC(O)CNc2ccccc2Cl)n1 (stereo unspecified),x,1.4,x,x,x,-0.24
Cc1cccc(C)c1NC(=O)c1ccc(-n2cncn2)nc1,0.1,x,93*,0.3,66*,0.041
C/C(=N\NC(=O)C1CCCN(S(=O)(=O)c2ccccc2)C1)c1ccncc1 (stereo unspecified),0.5,x,49,0.3,69*,-0.26
CCOC(=O)c1c(CSC(=N)N)n(-c2ccc(C)cc2)c2cc(Br)c(OC(C)=O)cc12,0.6,x,36,0.3,65*,1.2
CCOC(=O)c1c(C)nc(-c2ccccc2)nc1NC(C)=O,0.7,0.58,26,0.7,31,0.67
COC(=O)c1cc(NC(=O)Cc2ccc(OC)c(OC)c2)cc(C(=O)OC)c1,0.9,x,12,0.2,82*,0.63
CCCCN(C)CCCNC(=O)c1cccc(N2CCCC2=O)c1,1,-5.8*,4,0.9,9,-1.1
CC(=O)Nc1ccc(S(=O)(=O)N(C)c2ccccc2)cc1,0.7,x,31,0.8,16,-0.0076
COc1cccc(C(=O)NCc2ccc(-c3nc4ccccc4s3)cc2)c1,0.6,x,39,0.2,82*,2.1
COc1cc(/C=N/NC(=O)c2nc(C)cc(C)n2)ccc1O,0.9,x,5,0.9,8,1.5
Cc1cccc2cc(CN(Cc3ccco3)S(=O)(=O)c3ccc4c(c3)OCCO4)c(=O)[nH]c12,0.2,0.37,77*,0.4,56*,0.49
O=C(Nc1ncccc1Cl)C1COc2ccccc2O1 (stereo unspecified),0.5,x,46,1.1,-9,-0.07
COc1ccc(OC)c(C2=NOC(C(=O)Nc3ccccc3SC)C2)c1 (stereo unspecified),0.1,x,86*,1.3,-33,-1.5
CC1=CCC2C(=O)N(c3ccc4ccccc4n3)C(=O)C2C1 (stereo unspecified),0.4,1,62*,0.7,31,0.81
CN(c1ccccc1)S(=O)(=O)c1ccc(NC(=O)c2ccc(-c3ccccc3)cc2)cc1,0.4,x,62*,0.2,84*,-1.5
CCOC(=O)N1CCN(C(=O)c2oc3ccc(S(=O)(=O)N4CCOCC4)cc3c2C)CC1,0.4,x,55*,0.2,75*,1.7
Cc1ccc(CNC(=O)c2ccc(Cn3nc(C)c(Cl)c3C)o2)cc1,0.2,x,78*,0.6,45,2
Cc1nc2cc(NC(=O)NCCC3=CCCCC3)ccc2o1,0.7,-0.71,26,0.8,20,-1
COc1ccccc1-c1nnc2sc(-c3cnccn3)nn12,0.3,-0.67,75*,0.8,23,0.33
N#CC1=C(N)SC(N)=C(C#N)C1C1CC=CCC1 (stereo unspecified),0.2,0.0099,84*,0.5,48,-1.6
COC(=O)COc1ccc(S(=O)(=O)Nc2cc(OC)ccc2OC)cc1,0,-0.14,99*,1.9,-86,0.53
CCCCCCCCCCCC(=O)N/N=C/c1ccco1,0.7,x,26,0.4,56*,0.67
O=C(c1ccc(S(=O)(=O)N2CCOCC2)cc1)N1CCN(c2ccccc2F)CC1,1.1,0.17,-7,1.1,-9,0.044
O=C(Nc1ccccn1)C1CCN(S(=O)(=O)c2cccs2)CC1,0.6,-0.31,38,0.5,49,-1.8
COC(C[C@@H]1O[C@H]1[C@@H](O)COCc1ccccc1)OC,x,x,x,x,x,1.2
CCCNC(=O)c1cc(OC)c(OC)cc1[N+](=O)[O-],1.1,x,-14,1.2,-23,-0.8
CCN(CC(=O)Nc1ccc([N+](=O)[O-])cc1OC)c1ccccc1,0.5,x,53*,0.2,78*,-0.49
CCn1c(=S)ccc2ccc(OC)cc21,0.4,0.36,64*,0.7,28,-0.33
